Assay outcomes (PubChem)
Rows were chosen to be rich in hits. Some 2.5% of all compounds tested hit in one or more screens of this group.
LEDGF integ inh – blockers of LEDGF/p75-dependent integrase strand transfer – biochemical, TR-FRET, high throughput, primary screen | 370,000 compounds, 0.64% hits | TR-FRET IN-LEDGF/p75 DNA integration, Eu/Cy5 | inhibition, % at 3.7 µM | AID 743269, 2014;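 active = inhibition above the screen-wide mean plus 3 SD, cut at about 13% in these data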;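 note: signal is the Cy5 over europium emission ratio at 671 and 618 nm; 0% = plate median of compound wells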
MBD2 inh – inhibitors of MBD2 binding to methylated DNA, primary screen, biochemical, TR-FRET, DNA-binding domain, human | Methyl-CpG-binding domain protein 2 (Homo sapiens), Q9UBB5 | MBD2 binding to methylated oligonucleotide | inhibition, % at 4.4 µM | 370,000 compounds, 0.31% hits; in the data active = inhibition above about 13%
Target sequence (Q9UBB5 whole entry, looked up, the tested form may be a part): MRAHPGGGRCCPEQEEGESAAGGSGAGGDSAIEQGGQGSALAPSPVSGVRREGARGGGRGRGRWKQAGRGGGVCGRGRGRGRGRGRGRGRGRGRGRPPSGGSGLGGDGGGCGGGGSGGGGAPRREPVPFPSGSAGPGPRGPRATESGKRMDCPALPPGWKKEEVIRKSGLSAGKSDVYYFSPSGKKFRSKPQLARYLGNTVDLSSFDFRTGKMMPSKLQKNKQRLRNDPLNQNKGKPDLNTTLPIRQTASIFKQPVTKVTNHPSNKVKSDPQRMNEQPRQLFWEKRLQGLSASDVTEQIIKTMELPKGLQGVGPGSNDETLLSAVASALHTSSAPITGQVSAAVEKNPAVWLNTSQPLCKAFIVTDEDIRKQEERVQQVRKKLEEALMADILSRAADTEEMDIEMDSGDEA
PRMT1 inh – PRMT1 methyltransferase inhibitors, primary screen, biochemical, fluorescence polarization. Protein arginine N-methyltransferase 1 (Homo sapiens), Q99873. AID 652257, 2013. recombinant PRMT1, activity-based probe fluorescence polarization. 370,000 compounds, 1.3% hits. inhibition, % at 2.79 µM;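 active = inhibition above about 21% made by adding two undisclosed values, limit read from the data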
UHRF1 MBD2 ctr – UHRF1 methylated DNA binding inhibitors, primary screen, counter-screen for MBD2 inhibitor project, biochemical, TR-FRET, human UHRF1, single concentration; E3 ubiquitin-protein ligase UHRF1 (Homo sapiens), Q96T88; UHRF1 binding to methylated oligo; inhibition, % at 4.4 µM; 370,000 compounds, 0.75% hits; AID 687016, 2013; in the data active = inhibition above about 21%;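 note: UHRF1 SRA domain binding a hemimethylated CpG hairpin DNA probe; 0% = median of test compound wells and 100% = reference inhibitor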
PRMT1 inh conf – PRMT1 methyltransferase inhibitors, confirmation, biochemical, fluorescence polarization, triplicate; shares compounds with PRMT1 inh; recombinant His-PRMT1, activity-based probe fluorescence polarization; inhibition, % at 2.79 µM; 3,300 compounds, 42% hits;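 active = mean inhibition across replicates above the hit cutoff derived for the earlier primary screen, cut at about 22% in these data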
Active calls of the source: *.

Results for O=C(CSC1=NC(=O)C(Cc2ccccc2)C(=O)N1)NC1CCCCC1 (stereo not given) ?
LEDGF integ inh: -0.2; MBD2 inh: -2.3; PRMT1 inh: 5.6; UHRF1 MBD2 ctr: 1.5

Results for CCc1cc(=O)[nH]c(SCCC(F)=C(F)F)n1 ?
LEDGF integ inh: -2.1; MBD2 inh: 6.6; PRMT1 inh: 2.7; UHRF1 MBD2 ctr: 2.5

Results for Cc1ccnn1CC(=O)N/N=C/c1cn[nH]c1-c1ccccc1 ?
LEDGF integ inh: -1.3; MBD2 inh: -1.0; PRMT1 inh: -1.7; UHRF1 MBD2 ctr: -1.1

What do the screens show for `COc1ccc(Cc2c(-c3ccco3)nc3ccc(Cl)cn23)c(C)c1`?
LEDGF integ inh: 10.7; MBD2 inh: 1.2; PRMT1 inh: 27.3*; UHRF1 MBD2 ctr: 5.9; PRMT1 inh conf: 14.9

How did Cc1ccc(Cn2cc(/C=N/Nc3ccc([N+](=O)[O-])cn3)c3ccccc32)cc1 do in these assays?
LEDGF integ inh: -3.6; MBD2 inh: -2.0; PRMT1 inh: 3.3; UHRF1 MBD2 ctr: 0.9

How did C/C(=N\Nc1cccc(C(=O)O)c1)c1ccc(Cl)s1 do in these assays?
LEDGF integ inh: 5.9; MBD2 inh: 8.8; PRMT1 inh: 42.5*; UHRF1 MBD2 ctr: 19.2; PRMT1 inh conf: 10.4

Results for NS(=O)(=O)c1ccc(CCNC2CC(=O)N(Cc3ccccc3)C2=O)cc1 (stereo not given) ?
LEDGF integ inh: -0.4; MBD2 inh: 0.5; PRMT1 inh: 62.8*; UHRF1 MBD2 ctr: 0.3; PRMT1 inh conf: 8.6

Results for Cc1ccccc1C(=O)N1CCN(c2ccc(NC(=O)c3cccc(OC(C)C)c3)cc2)CC1 ?
LEDGF integ inh: -3.1; MBD2 inh: -2.3; PRMT1 inh: -0.9; UHRF1 MBD2 ctr: 5.2

What do the screens show for `COC(=O)c1cc2c(-c3ccccc3)c(C)c3ccccn3c-2c1C(=O)OC`?
LEDGF integ inh: 3.4; MBD2 inh: -4.9; PRMT1 inh: 10.2; UHRF1 MBD2 ctr: -5.5

Results for COc1cc(NC(=O)N2CCc3nc(NCc4cccc(Oc5ccccc5)c4)ncc3C2)cc(OC)c1OC ?
LEDGF integ inh: -1.0; MBD2 inh: 4.4; PRMT1 inh: 2.3; UHRF1 MBD2 ctr: -1.9

How did Cc1cc(C)c(C)c(S(=O)(=O)N2C(=S)NC(=O)C2CC(C)C)c1C (stereo not given) do in these assays?
LEDGF integ inh: 6.4; MBD2 inh: 4.1; PRMT1 inh: 2.0; UHRF1 MBD2 ctr: -1.2

Results for CCOc1ccc(N2C(=O)CC(NCCc3ccc(S(N)(=O)=O)cc3)C2=O)cc1 (stereo not given) ?
LEDGF integ inh: 5.4; MBD2 inh: 2.5; PRMT1 inh: 52.8*; UHRF1 MBD2 ctr: -1.9; PRMT1 inh conf: 3.4

What do the screens show for `N#Cc1ccc(Oc2cccc3cccnc23)c([N+](=O)[O-])c1`?
LEDGF integ inh: -2.9; MBD2 inh: 0.3; PRMT1 inh: 26.5*; UHRF1 MBD2 ctr: 20.0; PRMT1 inh conf: 4.9

How did CCOC(=O)CNC(=O)CSc1nc(Cc2cccs2)nc2ccccc12 do in these assays?
LEDGF integ inh: -1.1; MBD2 inh: -1.2; PRMT1 inh: 27.0*; UHRF1 MBD2 ctr: -13.1; PRMT1 inh conf: 22.3*

What do the screens show for `CC1(C(=O)Nc2ccc(Cl)c(Cl)c2)CCN1C(=O)CC1CCCC1` (stereo not given)?
LEDGF integ inh: 0.8; MBD2 inh: -1.8; PRMT1 inh: 1.7; UHRF1 MBD2 ctr: 1.1

How did CN1c2ccsc2C(O)=C(C(=S)Nc2ccc(F)c(Cl)c2)S1(=O)=O do in these assays?
LEDGF integ inh: -2.4; MBD2 inh: -0.4; PRMT1 inh: 30.2*; UHRF1 MBD2 ctr: -4.3; PRMT1 inh conf: 20.6

Results for CCOc1ccc(NC(=O)c2ccccc2NC(=O)CNC2CCCC(C)C2C)cc1 (stereo not given) ?
LEDGF integ inh: 4.9; MBD2 inh: -3.3; PRMT1 inh: -1.5; UHRF1 MBD2 ctr: -1.7

How did CC1(C)CC(=O)C2=C(C1)Nc1ccccc1NC2 do in these assays?
LEDGF integ inh: -6.1; MBD2 inh: 1.1; PRMT1 inh: 25.0*; UHRF1 MBD2 ctr: -2.4; PRMT1 inh conf: -0.4

How did O=C1OC(/C(=C\Nc2cc(Cl)ccc2O)[N+](=O)[O-])c2ccccc21 (stereo not given) do in these assays?
LEDGF integ inh: 9.9; MBD2 inh: -14.1; PRMT1 inh: 29.0*; UHRF1 MBD2 ctr: -14.2; PRMT1 inh conf: -0.4

Results for CCN(CC(=O)NCc1ccc(F)cc1)C(=O)c1cc2ccccc2o1 ?
LEDGF integ inh: 2.3; MBD2 inh: 2.7; PRMT1 inh: -2.8; UHRF1 MBD2 ctr: -1.1

What do the screens show for `COc1ccc(CCNC(=O)CSc2ccc(NC(C)=O)cc2)cc1OC`?
LEDGF integ inh: -3.6; MBD2 inh: 3.9; PRMT1 inh: 25.3*; UHRF1 MBD2 ctr: 1.2; PRMT1 inh conf: 30.9*

What do the screens show for `S=c1[nH]nc(-c2ccncc2)n1/N=C/C(Cl)=C\c1ccccc1`?
LEDGF integ inh: 0.7; MBD2 inh: 2.6; PRMT1 inh: 34.3*; UHRF1 MBD2 ctr: -5.2; PRMT1 inh conf: 19.4

Results for O=C(CSc1nnc(-c2ccncc2)n1Cc1ccco1)Nc1cccc(O)c1 ?
LEDGF integ inh: 8.2; MBD2 inh: -2.6; PRMT1 inh: 6.4; UHRF1 MBD2 ctr: 4.6

How did CC(=O)Nc1ccc(SCC(=O)c2cc(C)n(-c3ccccc3F)c2C)cc1 do in these assays?
LEDGF integ inh: -0.2; MBD2 inh: -2.1; PRMT1 inh: 27.7*; UHRF1 MBD2 ctr: 1.4; PRMT1 inh conf: 29.8*

How did COc1ccc(N2C(=O)CC(NC3CC3)C2=O)cc1 (stereo not given) do in these assays?
LEDGF integ inh: -2.5; MBD2 inh: -3.3; PRMT1 inh: 31.7*; UHRF1 MBD2 ctr: 1.5; PRMT1 inh conf: 1.6

Results for COc1ccc(N2C(=O)CC(n3c(CCCCO)nc4ccccc43)C2=O)cc1 (stereo not given) ?
LEDGF integ inh: -1.0; MBD2 inh: 1.6; PRMT1 inh: 25.1*; UHRF1 MBD2 ctr: 0.2; PRMT1 inh conf: 18.7

Results for Cc1ccc(O)c(CNc2cccc3cccnc23)c1 ?
LEDGF integ inh: 8.0; MBD2 inh: -3.6; PRMT1 inh: -0.6; UHRF1 MBD2 ctr: -3.5

Results for COc1ccc(/C=C2\Sc3ccc(C(=O)NCc4cccnc4)cc3N(C)C2=O)cc1OC ?
LEDGF integ inh: 0.7; MBD2 inh: -0.6; PRMT1 inh: 31.9*; UHRF1 MBD2 ctr: -0.7; PRMT1 inh conf: 8.9

How did COc1nc(NCCc2ccc(OC)c(OC)c2)nc(Nc2ccccc2)n1 do in these assays?
LEDGF integ inh: 4.6; MBD2 inh: -3.0; PRMT1 inh: -2.7; UHRF1 MBD2 ctr: -1.8

Results for S=C(Nc1ccc2[nH]ccc2c1)NC1CCCCC1 ?
LEDGF integ inh: 5.9; MBD2 inh: 5.1; PRMT1 inh: -5.4; UHRF1 MBD2 ctr: 1.3
